According to PubChem BioAssay AID504847 (National Center for Advancing Translational Sciences (NCATS), 2011):
In all, about 400,000 compounds went through this assay and about 3,700 (0.93%) were called active. Not shown: some 3% with an inconclusive outcome. The call rests on the fitted dose curve; in most records, active means well fitted inhibition curve with a large enough effect; inconclusive means small, poorly fitted or top-dose-only effect, or another doubt; inactive means no such curve, though single readings can be large or run the other way. The sample as a whole holds a higher share of actives than the screen did.

Target: Vitamin D3 receptor (Homo sapiens) (UniProt P11473)
Sequence (P11473 whole entry, looked up): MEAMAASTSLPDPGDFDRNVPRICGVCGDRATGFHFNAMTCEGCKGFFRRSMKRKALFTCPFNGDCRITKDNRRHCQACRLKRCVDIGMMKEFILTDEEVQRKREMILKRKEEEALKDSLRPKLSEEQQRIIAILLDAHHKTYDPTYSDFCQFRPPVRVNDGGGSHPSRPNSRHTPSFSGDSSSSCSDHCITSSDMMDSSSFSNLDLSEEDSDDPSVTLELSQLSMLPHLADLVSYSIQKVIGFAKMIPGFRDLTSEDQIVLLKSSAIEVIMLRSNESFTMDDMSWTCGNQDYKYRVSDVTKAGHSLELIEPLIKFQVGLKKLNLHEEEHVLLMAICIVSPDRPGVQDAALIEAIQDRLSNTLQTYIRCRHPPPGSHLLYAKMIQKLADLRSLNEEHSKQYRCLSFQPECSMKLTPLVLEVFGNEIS
Assay: Inhibitors of the vitamin D receptor (VDR): qHTS
Conditions: VDR-SRC2-3 peptide fluorescence polarization, 2 h; max response, negative = inhibition: stronger effect = lower value
Text: The vitamin D receptor (VDR) is a ligand-activated transcription factor and is partially responsible for the regulation of the endocrine system. This includes the transcriptional regulation of genes involved in the production of the parathyroid hormone (PTH) and the regulation of the blood calcium level. High levels of PHT can cause hypercalcemia in the case of primary and tertiary hyperparathyroidism. The VDR-mediated gene regulation, activated by its ligand 1,25-dihydroxyvitamin D3 (1,25-(OH)2D3), is governed by the recruitment of coactivators. Our hypothesis is that small molecules, with the ability to inhibit the interaction between VDR and certain coactivators, are able to selectively modulate VDR-mediated transcription. Our long term objective is the application these VDR-coactivator inhibitors to study the role of VDR-coactivator binding for specific VDR regulated genes. Ultimately, these molecules can be developed into new treatments for hypercalcemic hyperparathyroidism. No small molecule or non-peptide inhibitors are known for the VDR-coactivator interaction.
In a collaboration between the University of Wisconsin, Milwaukee and the NIH Chemical Genomics Center (NCGC) a HTS-compatible enzymatic assay was developed. The assay uses fluorescence polarization as its read-out to measure the inhibition between VDR and coregulator peptide SRC2-3 exerted by small molecules. This assay was used to screen the NIH Molecular Libraries Small Molecule Repository (MLSMR).
NIH Chemical Genomics Center [NCGC]
NIH Molecular Libraries Probe Centers Network [MLPCN]
Assay Submitter (PI): Alexander Arnold, University of Wilwaukee
Both solutions are kept at 4 deg C and protected from light and dispensed using a Kalypsys dispenser. Then 23nl of compounds and controls are added with Kalypsys pintool. […] Plate is centrifuged at 1000 RPM for 15 seconds to remove any residual bubbles. The plate is then incubate at ambient room temperature for 2 hours.
On the % scale 0 is the no-effect control and ±100 the full control effect; potency means the concentration at half of the fitted maximal effect.

SMILES	max response, negative = inhibition	Potency
COc1cc(C(=O)N2CCN(C(=O)COc3cccc(C)c3)CC2)cc(OC)c1OC	-6.68% (inactive)	
O=C(NNC1CC(=O)N(c2cccc(Cl)c2)C1=O)c1cccnc1 (stereo not drawn)	4.73% (inactive)	
Cc1ccc(C2CCN(C(=O)c3cnn(-c4ccccc4Cl)c3C3CCN(C(=O)OC(C)(C)C)CC3)C2)cc1 (stereo not drawn)	14.7% (inactive)	
Cc1ccc(S(=O)(=O)N2CCN(C(=O)N3CCOCC3)CC2)c(C)c1	-13.6% (inactive)	
COc1ccc(S(=O)(=O)Nc2cccc3cccnc23)c(N)c1	-18.8% (inactive)	
O=C(c1cc(-c2ccc(Cl)cc2)on1)N1CCN(c2ccccc2)CC1	0.117% (inactive)	
Cc1ccc(C(=O)N2CCCC2)c(F)c1F		44.7 µM (active)
CCCN1CCN(CCCNC(=O)c2cnn(-c3ccc(C)cc3)c2-n2cccc2)CC1	13.2% (inactive)	
CCOC(=O)c1ccc(NC(=O)c2c(NCc3cccs3)sc3c2CCCC3)cc1	-5.89% (inactive)	
CCOc1cc(-c2nnc(SCC(=O)NC3CCCCC3)nc2-c2ccc(OC)c(OCC)c2)ccc1OC	15.8% (inactive)	
C=C1C(=CC=C2CCC[C@@]3(C)[C@@H]2CC[C@H]3[C@H](C)CCCC(C)C)C[C@@H](O)C[C@@H]1O	8.33% (inactive)	
O=C(O)c1ccccc1NC(=O)c1ccccc1-c1ccccc1C(=O)O	-22.4% (inactive)	
COc1cc(OC)c(C2C=C(C(=O)O)Nc3ncnn32)cc1OC (stereo not drawn)	-29.8% (inactive)	
Cc1[nH]c(=O)c(C(=O)/C=C/c2ccccc2)c2c1CCCC2	-23.7% (inactive)	
O=C(Nc1ccccc1)c1nnsc1S(=O)(=O)c1ccc(Cl)cc1		25.1 µM (active)
Cn1cccc1/C=C1\SC(=S)N(NC(=O)c2ccc(Cl)cc2)C1=O	-22.2% (inactive)	
O=C(NNC(=O)c1ccccc1O)c1ccccc1O	10.5% (inactive)	
CCCCC/C=C\C[C@H](O)/C=C/C=C/C=C/[C@@H](O)CCCC(=O)O	7.71% (inactive)	
CCCCc1nnc(NC(=O)CSc2nc(C)cc(=O)[nH]2)s1	-6.96% (inactive)	
Nc1nc2nc(Cl)[nH]c2c(=O)[nH]1	-11.6% (inactive)	
CCOC(=O)Cc1csc(SCC(=O)Nc2ccc(C)cc2F)n1	-24.6% (inactive)	
CCN(CC)CCNc1ncnc2c1cnn2-c1cc(Cl)ccc1C	11.7% (inactive)	

SMILES	max response, negative = inhibition	Potency
CCOC(=O)c1c(C)n(S(=O)(=O)c2ccc(C)cc2C)c2ccc(NS(=O)(=O)c3ccc(C)cc3C)cc12	-7.13% (inactive)	
CCCCOc1ccc(CN2C(=O)C(=O)c3cc(Br)cc(C)c32)cc1OC		14.1 µM (active)
COCCn1c(=O)c(-c2ccccc2)nc2cnc(N3CCOCC3)nc21	8.94% (inactive)	
COc1cc(C(=O)NCc2ccncc2)cc(Br)c1OCc1ccccc1	-8.88% (inactive)	
Cc1cc(C)cc(-n2ccnc2SCC(=O)Nc2nc3ccccc3s2)c1	-5.28% (inactive)	
O=C(Nc1ccccc1N1CCCC1)c1ccc2ccccc2c1	-2.28% (inactive)	
COc1ccc(C(=O)CSc2c(C(C)C)cnc3c2c(=O)n(C)c(=O)n3C)cc1	-4.32% (inactive)	
COC(=O)c1sc(-c2ccc(C(C)(C)C)cc2)cc1NC(=O)/C=C/C(=O)O		28.2 µM (active)
C=CCOC(=O)C(=C)C	10.1% (inactive)	
O=C(CCCn1c(=O)c2cccn2c2cccnc21)NCc1ccc(F)cc1	8.91% (inactive)	
CCOc1ccc(C(=O)CCC(=O)Nc2ccncc2)cc1	-4.74% (inactive)	
CCOc1cc(/C=C(\C#N)C(=O)Nc2ccccc2C)ccc1OCc1cc(=O)n2nc(CC)sc2n1	-13.9% (inactive)	
Cc1ccn2c(Nc3ccc4c(c3)OCCO4)c(-c3ccc(C)s3)nc2c1	-0.614% (inactive)	
O=C(OCc1cc(Cl)ccc1OC(F)F)c1cccnc1	3.25% (inactive)	
O=C(CSc1nc(-c2ccccc2)cs1)Nc1cccc([N+](=O)[O-])c1	-15.3% (inactive)	
COc1cc(OC)c(C(=O)Nc2ccc(N(C)C)cc2)cc1OC	-2.21% (inactive)	
COc1ccc(N(C(=O)c2cccnc2)S(=O)(=O)c2ccc(OC)c(OC)c2)cc1	2.95% (inactive)	
COc1ccc(S(=O)(=O)NCc2cccn2Cc2cccc(C)c2)cc1	-9.31% (inactive)	
CCC(=O)N1N=C(c2ccc(OC)cc2)CC1c1cn(-c2ccccc2)nc1-c1cccs1 (stereo not drawn)	-4.57% (inactive)	
O=C(CSc1nccn1C1CCCC1)Nc1cc(C(F)(F)F)ccc1Cl	24.3% (inactive)	
COc1ccc(CCC(=O)c2c(O)cc(OC3OC(CO)C(O)C(O)C3O[C@@H]3OC(C)C(O)C(O)C3O)cc2O)cc1O (stereo partly drawn)	-4.57% (inactive)	
CC1CCc2noc(NC(=O)c3ccc([N+](=O)[O-])cc3)c2C1 (stereo not drawn)	20% (inactive)	

SMILES	max response, negative = inhibition	Potency
Cc1ccc(-c2nc(SCc3ccc(Br)cc3)n3[nH]c(=O)cc3n2)cc1	16.1% (inactive)	
CSc1nc(N(C)NC(=O)c2cccc(C)c2)c2ccccc2n1	6.12% (inactive)	
O=C(c1cccnc1)N(Cc1ccccc1)C(=O)c1cccnc1	-6.19% (inactive)	
COCCn1c(=O)c(-c2cc(F)cc(F)c2)nc2cnc(N3CCNCC3)nc21	-11.9% (inactive)	
O=c1[nH]c2ccccc2n2c(-c3ccccc3)nnc12		12.6 µM (active)
COc1ccc(C2CC(=O)N(Cc3ccccc3C)c3c2c(C)nn3-c2nc(C)cc(C)n2)c(OC)c1 (stereo not drawn)	5.38% (inactive)	
COc1ccc(NC(=O)CSc2nnc(-c3nnn(-c4ccc(F)cc4)c3C)o2)cc1	15.3% (inactive)	
N#Cc1ccccc1Cn1cnc2nc3c(cc2c1=O)CCCC3	-2.58% (inactive)	
CCOc1ccc(CC(=O)NCCc2csc3nc(-c4ccccc4F)nn23)cc1	13.3% (inactive)	
COc1cc(NC(=O)CSc2nc3nc(C)c(Cc4ccc(C)cc4)c(C)n3n2)cc(OC)c1OC	12.5% (inactive)	
COCCNC(=O)CSc1c(C)cnc2c1c(=O)n(C)c(=O)n2C	8.06% (inactive)	
Cc1nc2ccn(Cc3cccnc3)c(=O)c2cc1C(=O)N1CCN(c2ccccc2F)CC1	-2.65% (inactive)	
CCCCC(=O)NCc1ccc(F)cc1		3.16 µM (active)
O=S(=O)(c1cccc(C(F)(F)F)c1)N1CCN(c2nc(-c3cccs3)nc3ccccc23)CC1	3.96% (inactive)	
O=C(NCc1ccccc1)c1cccc(NC(=O)N2CCSc3ncccc32)c1	4.27% (inactive)	
CCOC(=O)C1(CCOC)CCN(Cc2ccc(C(=O)OC)cc2)CC1	15.5% (inactive)	
O=S(=O)(c1ccccc1)c1nc(-c2ccc(Cl)cc2Cl)oc1N1CCCCC1	1.4% (inactive)	
O=C(Nc1cccc(F)c1)c1cc(-c2ccco2)nc2ccccc12	-14.8% (inactive)	
COc1cccc(-c2n[nH]c3c2C(c2cccc(O)c2)N(C)C3=O)c1 (stereo not drawn)	9.73% (inactive)	
Cc1ccccc1CCNC(=O)C1CCN(c2nc3ccccc3nc2C(F)(F)F)CC1	5.88% (inactive)	
O=C(NNC(=O)c1ccc2ccccc2c1)c1ccc(Cl)cc1	18.2% (inactive)	
O=C(c1cccc(Br)c1)N1CCN(Cc2cc(=O)n3nc(-c4ccccc4)sc3n2)CC1	13% (inactive)	

SMILES	max response, negative = inhibition	Potency
CCNc1ncc2ncc(=O)n(Cc3cccc(OC)c3)c2n1		50.1 µM (active)
CCOc1ccc(NC(=O)c2c(NCc3cccc(OC)c3OC)sc3c2CCC3)cc1	-0.323% (inactive)	
Cc1cc(C(=O)CCl)c(C)n1CC1COc2ccccc2O1 (stereo not drawn)		89.1 µM (active)
Cc1cccc(N2CCN(C(=O)Cn3ncc4c5ccccc5n(C)c4c3=O)CC2C)c1 (stereo not drawn)	4.17% (inactive)	
CC1=C/C(=N\OS(=O)(=O)c2ccccc2)C=CC1=O		31.6 µM (active)
COCCNC(=O)Nc1ccc2nc(-c3ccco3)c(-c3ccco3)nc2c1		79.4 µM (active)
COc1ccc(CCC(=O)NCc2ccc3c(c2)CCN3C(=O)c2ccc(F)cc2)cc1	1.51% (inactive)	
COC(=O)c1cccc(NC(=O)c2cccc(N3C(=O)CCC3=O)c2)c1	-2.51% (inactive)	
COc1cc(/C=C2\SC(=O)NC2=O)ccc1OCc1ccc(Cl)nc1	3.39% (inactive)	
COc1ccc(-c2cc(C(=O)NC(Cc3c[nH]c4ccccc34)C(=O)O)c(C)o2)cc1OC (stereo not drawn)		44.7 µM (active)
C=C(C(C)=O)C(O)c1ccc([N+](=O)[O-])cc1 (stereo not drawn)		50.1 µM (active)
O=C(/C=C/NNC(=O)c1cccc(Br)c1)c1ccccc1	0% (inactive)	
COc1cc(-c2cc3n(C)c(C)c(CCC(=O)Nc4ccc(F)cc4)c(=O)n3n2)cc(OC)c1OC	-2.64% (inactive)	
CSc1nnc(NC(=O)c2nc(S(=O)(=O)Cc3ccc(C)cc3)ncc2Cl)s1		11.2 µM (active)
Cc1ccc(/C=N/NC(=O)CSc2nc3ccccc3o2)cc1		79.4 µM (active)
O=C(NC1CC(=O)N(c2ccc(F)cc2)C1)C1CCCCC1 (stereo not drawn)	-2.82% (inactive)	
O=C(c1ccco1)N(Cc1cccs1)c1ccc(O)cc1	-6.28% (inactive)	
Oc1ccccc1N1CCN(c2ncnc3sc(-c4ccccc4)cc23)CC1		22.4 µM (active)
CCCCOc1ccc(C(=O)N2CC(=O)Nc3ccc(Br)cc3C2c2ccc(F)cc2)cc1 (stereo not drawn)	-9.94% (inactive)	
Cc1ccc(CS(=O)(=O)CCC(=O)NCc2ccc(F)cc2)cc1	-16.2% (inactive)	
O=C(NC1CC(=O)N(c2ccc(Cl)cc2)C1)C1CCCC1 (stereo not drawn)	-5.32% (inactive)	
CCOC(=O)c1cnc2c(C)cc(Cl)cc2c1NCCc1ccc(OC)c(OC)c1	2.98% (inactive)	
